The values that follow come from PubChem BioAssay (EPA / NIEHS).

SMILES strings stand for the structures. Calls of active or inactive are those of the source. The calls were made as follows: active = hit-call score of the fitted dose curve at least 0.9, where 1 is the maximum; inactive = score below 0.9.

The assay can be described thus: STM_H9_OrnithineISnorm_perc: Stemina devTOX quickPredict H9 human embryonic stem cell (hESC)-based Assay for Ornithine (ORN) Metabolite Biomarker, Normalized (AID 2283712).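 Also: ornithine released into spent medium during last day measured by mass spectrometry.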 The source says:
STM_H9_secretome utilizes undifferentiated H9 cells to measure relative changes in two metabolites, ornithine (ORN) and cystine (CYSS) in the secretome, targeting a critical drop in the ORN/CYSS ratio as a biomarker for developmental toxicity.STM_H9_OrnithineISnorm is one of 10 components calculated in the STM_H9_secretome assay. It measures the integrated area of the endogenous ornithine normalized to the spiked-in isotopically labeled standard and to the median value of the 0.1% DMSO neutral control treatment using UPLC-HRMS technology.Data from the assay component STM_H9_OrnithineISnorm_perc was analyzed at the assay endpoint STM_H9_OrnithineISnorm_perc in the positive analysis fitting direction relative to DMSO as the negative control and baseline of activity. Using a type of binding reporter, gain or loss-of-signal activity can be used to understand relative metabolite change.
H9 hESCs maintained in a pluripotent state were exposed to test compound for 72h with chemical replenishment with media replacement every 24h. Cell-conditioned media from the final 24-h treatment period was collected for analysis of the targeted biomarker, and cell viability of the corresponding cell layer was assessed. The chemical library was tested in blinded fashion. Each test plate included 1uM Methotrexate (MTX; Selleck Chemicals, Houston, Texas) as a positive reference, 5 nM MTX as a negative reference, 0.1% DMSO as the neutral (vehicle) control, and sample-level media blanks.H9 cell-conditioned media from the final 24-h treatment period was collected for analysis of the targeted biomarker and cell viability was measured from the corresponding cell layer. Cell viability was measured using the CellTiter-Fluor assay (Promega, Madison, Wisconsin) based on proteolytic cleavage of a substrate to fluorescent signal proportional to the number of living cells. The cell viability Relative Fluorescence Unit (RFU) was background corrected and normalized to mean RFU of the neutral control (0.1% DMSO). The collected H9-cell-conditioned media samples were processed for targeted biomarker analysis as described (Palmer et al., 2013). Briefly, spent media samples were deproteinized (40% acetonitrile) and processed for UPLC-HRMS. Data acquisition was performed using 4 separate UPLC-HRMS systems, consisting of an Agilent 1290 Infinity LC system (Agilent Technologies) interfaced with an Agilent high-resolution mass spectrometer (models G6520A, G6520B, G6530A, and G6224A). A Waters Acquity UPLC BEH Amide column (2.1mm x 50mm, 1.7lm particle size; Waters, Milford, Massachusetts) maintained at 40C was applied for separation of metabolites using a 6.5min solvent gradient with 0.1% formic acid in water and 0.1% formic acid in acetonitrile (1.0ml/min flow rate). Data were acquired using MassHunter Acquisition software (version B 04.00, Agilent Technologies). The extracted ion chromatogram (EIC) areas for ORN, CYSS, and their respective spike-in C13-standards were determined using the Agilent MassHunter Quantitative Analysis software, version B.05.00 or newer (Agilent Technologies), and data were normalized as described in Palmer et al. (2017).
`O=C(OCCOCCOC(=O)c1ccccc1)c1ccccc1`: the result was inactive. As a reminder, the AC50 is the concentration at which the activity in the assay is half-maximal. For the molecule `c1ccc2c(c1)ccc1ccccc12`, the AC50 is 88.8 µM (active). Same read-out and setting: under `CCc1ccc(CCOc2ccc(CC3SC(=O)NC3=O)cc2)nc1` (stereo unspecified) stands 72.1 µM (active). `O=C(O)Cc1cc(I)c(Oc2cc(I)c(O)c(I)c2)c(I)c1`: the result was inactive.

Turning to `CCN(CC)CCNc1ccc(CNC=O)c2sc3ccc(OC)cc3c(=O)c12`, the AC50 was 7.85 µM (active). Consider `CN(C)C=O`, for which the result was inactive. Regarding `C[C@@H]1C[C@H]2[C@@H]3CCC4=CC(=O)C=C[C@]4(C)[C@@]3(F)[C@@H](O)C[C@]2(C)[C@@]1(O)C(=O)COP(=O)(O)O`, the result was inactive. As to `CC1=C(/C=C/C(C)=C/C=C/C(C)=C/C(=O)O)C(C)(C)CCC1`, the half-maximal activity concentration (AC50) was 0.0785 µM (active). As for `CN1CCN(c2ccccc2/C=C2\SCCN(c3ccc(Cl)c(Cl)c3)C2=O)CC1`, the AC50 is 6.56 µM (active). For the molecule `COc1ccc([N+](=O)[O-])cc1N`, the outcome was inactive. The same measure, in the same setting: under `N#C[C@@H]1CC(F)(F)CN1C(=O)CNC1CC2CCC(C1)N2c1ncccn1` (stereo partly specified) stands “inactive”. `Cc1cc(CCN2CCN(c3nsc4ccccc34)CC2)cc2c1NC(=O)CC2(C)C`: the concentration at half-maximal activity (AC50) is 5 µM (active).

On to `Nc1cccc2c(N)cccc12`, for which the outcome was inactive.

Turning to `CN1CCC[C@H]1c1cccnc1`, the outcome was inactive. With `CCCCCCCCCCCCc1ccccc1S(=O)(=O)O`, the concentration at half-maximal activity (AC50) was 0.00695 µM (active). Consider `C#C[C@]1(O)CC[C@H]2[C@@H]3CCC4=CC(=O)CC[C@@H]4[C@H]3CC[C@@]21C`, for which the half-maximal activity concentration (AC50) is 74.6 µM (active).
